Measurements as given in PubChem BioAssay (EPA / NIEHS).
Results filed as inconclusive are left out. Active and inactive are the calls of the source. How the source made its calls, unless noted: active means hit-call score of the fitted dose curve at least 0.9, where 1 is the maximum; inconclusive means response in the unintended direction; inactive means score below 0.9.

Columns and labels:
[1] = target: rat Serotonin Transporter (SERT), Slc6a4 (gene 25553) (UniProt P31652); test: NVS_TR_rSERT: NovaScreen (NVS) Transporter Assay for rat Serotonin Transporter (SERT) (AID 2283375)
Outline: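 Rat forebrain membranes; radioligand displacement at SERT read by filter-based scintillation counting, 1 h after dosing. Screened in duplicate at 25 uM, actives then run in concentration series; loss of signal versus DMSO baseline.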

[2] = target: human Norepinephrine Transporter (NET), SLC6A2 (gene 6530) (UniProt P23975); test: NVS_TR_hNET: NovaScreen (NVS) Transporter Assay for human Norepinephrine Transporter (NET) (AID 2283377);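 further: cell-free membrane protein extracted from CHO cells expressing human NET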;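 on AC50: displacement of radioligand from human NET seen as loss of scintillation signal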
Outline: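 In this cell-free binding screen, chemicals at 25 uM (duplicate) compete with a radioligand for CHO-derived human NET over 1 hour, with filter-based radiodetection.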

[3] = target: Estrogen receptor beta (Homo sapiens) (UniProt Q92731); test: OT_ER_ERbERb_1440: Odyssey Thera (OT) 24-hour HEK293T Protein-Complementation Assay for Estrogen Receptor-beta/-beta Homodimer (AID 2283380);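 further: fluorescence gain from ER beta LBD homodimer complementation read by laser scanning cytometry; scored as signal increase over DMSO baseline for both agonists and antagonists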
Outline: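 HEK293T cells stably expressing human ER-beta LBD (aa 310-547) PCA homodimer pair, dosed 24 h; formaldehyde-fixed, Draq5-stained. Readout: increase in nuclear (agonist) or nuclear plus cytoplasmic (antagonist) fluorescence intensity versus DMSO, gain-of-signal fitting.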

[4] = target: Estrogen receptor (Homo sapiens) (UniProt P03372); test: OT_ERa_GFPERaERE_0480: Odyssey Thera (OT) 8-hour HeLa Transcription Induction Assay for Estrogen Receptor (AID 2283381; active means hit-call score of the fitted dose curve at least 0.9, where 1 is the maximum; inactive means score below 0.9)
Outline: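 Fluorescence microscopy with high-content image analysis measures ERE-driven GFP induction in HeLa cells at 8 h post-dose. Increases fitted against DMSO baseline.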

[5] = target: Estrogen receptor (Homo sapiens) (UniProt P03372); test: OT_ERa_GFPERaERE_0120: Odyssey Thera (OT) 2-hour HeLa Transcription Induction Assay for Estrogen Receptor (AID 2283382)
Outline: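 Fluorescence-microscopy images of the GFP-ERα/ERE reporter, scored by high-content image algorithms, give the readout. HeLa exposure lasted 2 h, and only signal increase over DMSO was fitted.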

[6] = target: Bile acid receptor (Homo sapiens) (UniProt Q96RI1); test: OT_FXR_FXRSRC1_0480: Odyssey Thera (OT) 8-hour HEK293T Protein-Complementation Assay for Farnesoid X receptor/SRC-1 Co-activator (AID 2283383)
Outline: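 Binding of FXR to coactivator SRC-1 was read as fluorescence from a reconstituted split reporter in HEK293T cells, 8 h after chemical addition. Only increases in signal versus DMSO were fit.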

[7] = target: Bile acid receptor (Homo sapiens) (UniProt Q96RI1); test: OT_FXR_FXRSRC1_1440: Odyssey Thera (OT) 24-hour HEK293T Protein-Complementation Assay for Farnesoid X receptor/SRC-1 Co-activator (AID 2283384)
Outline: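 Protein-fragment complementation: FXR and SRC-1 fused to reporter fragments that reassemble on interaction, read by fluorescence intensity. Human HEK293T cells measured 24 h post-dose; positive-direction fit versus DMSO.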

[8] = target: Retinoic acid receptor RXR-alpha (Homo sapiens) (UniProt P19793); test: OT_NURR1_NURR1RXRa_0480: Odyssey Thera (OT) 8-hour HEK293T Protein Complementation Assay for Nurr1/retinoid X receptor (RXR) (AID 2283385)
Outline: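 Interaction of Nurr1 with RXRα read as reconstituted reporter fluorescence in a HEK293T fragment-complementation system, 8 h post-treatment; increase over DMSO baseline analysed.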

[9] = target: Retinoic acid receptor RXR-alpha (Homo sapiens) (UniProt P19793); test: OT_NURR1_NURR1RXRa_1440: Odyssey Thera (OT) 24-hour HEK293T Protein Complementation Assay for Nurr1/retinoid X receptor (RXR) (AID 2283386)
Outline: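 Gain in fluorescence, fitted relative to DMSO, reflects Nurr1–RXRα association in HEK293T cells after 24 h dosing. Bait and prey are each linked to a reporter-protein fragment that reassembles on interaction.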

[10] = target: Peroxisome proliferator-activated receptor gamma (Homo sapiens) (UniProt P37231); test: OT_PPARg_PPARgSRC1_0480: Odyssey Thera (OT) 8-hour Protein-Complementation Assay for Peroxisome Proliferator-activated Receptor Gamma / SRC-1 Co-activator (AID 2283387)
Outline: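 HEK293T transiently transfected with PPARg and SRC-1 fused to Venus YFP fragments, compounds 8 h at 37C. Fixed, Draq5-stained cells imaged; nuclear/cytoplasmic 488 nm fluorescence ratio over at least 350 cells per image; gain fitted versus DMSO.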

[11] = target: Peroxisome proliferator-activated receptor gamma (Homo sapiens) (UniProt P37231); test: OT_PPARg_PPARgSRC1_1440: Odyssey Thera (OT) 24-hour Protein-Complementation Assay for Peroxisome Proliferator-activated Receptor Gamma/ SRC-1 Co-activator (AID 2283388)
Outline: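 HEK293T transiently transfected with PPARg/SRC-1 split-Venus YFP fusions 48 h before dosing, then treated 24 h at 37C. Fixed cells imaged; nuclear/cytoplasmic 488 nm fluorescence ratio, gain of signal versus DMSO.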

[12] = CEETOX_H295R_OHPREG: CeeTox H295R High-throughput Steroidogenesis Assay for OH-Pregnenolone (OHPREG) (AID 2283434; active means hit-call score of the fitted dose curve at least 0.9, where 1 is the maximum; inactive means score below 0.9); conditions: actives raise or lower the signal
Outline: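 Readout: HPLC-MS/MS of 17alpha-hydroxypregnenolone in medium after 48 h chemical exposure of H295R cells pretreated with forskolin. Values fitted bidirectionally relative to DMSO; chemicals reducing viability to 20–70% were retested after 10-fold dilution.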

[13] = CEETOX_H295R_OHPROG: CeeTox H295R High-throughput Steroidogenesis Assay for OH-Progesterone (OHPROG) (AID 2283435; active means hit-call score of the fitted dose curve at least 0.9, where 1 is the maximum; inactive means score below 0.9;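 on AC50: 17alpha-hydroxyprogesterone secreted into medium measured by HPLC-MS/MS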); conditions: actives raise or lower the signal
Outline: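 Medium steroid levels read by LC-MS/MS after 48 h chemical treatment (0.1% DMSO) of human adrenal H295R cells that had been forskolin-primed (10 uM, 48 h). Gain or loss fitted against DMSO; MTT cytotoxicity checked per well.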

[14] = target: mouse Estrogen Receptor alpha (Era), Esr1 (gene 13982) (UniProt P19785); test: NVS_NR_mERa: NovaScreen (NVS) Nuclear Receptor Binding Assay for mouse Estrogen Receptor alpha (Era) (AID 2283378);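 further: hit means loss of bound radioligand signal relative to DMSO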
Outline: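 Cell-free radioligand competitive displacement binding, read by filter-based scintillation counting 18 h after dosing. Primary screen run in duplicate at 25 uM, actives retested in concentration series; loss of signal versus DMSO.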

[15] = target: Agonist Androgen Response Element (ARE), AR (gene 367) (UniProt P10275); test: OT_AR_ARELUC_AG_1440: Odyssey Thera (OT) 24-hour CHO-K1 Luciferase Assay for Agonist Androgen Response Element (ARE) (AID 2283379)
Outline: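 Luminescence increase above DMSO, read after a 24 h compound treatment of CHO-K1 cells expressing an androgen response element luciferase reporter, gives the single primary endpoint; concentration-response fitting used the positive direction.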

[16] = CEETOX_H295R_11DCORT: CeeTox H295R High-throughput Steroidogenesis Assay for 11-Deoxycortisol (11DCORT) (AID 2283432; active means hit-call score of the fitted dose curve at least 0.9, where 1 is the maximum; inactive means score below 0.9); conditions: actives raise or lower the signal
Outline: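 H295R cells prestimulated 48 h with 10 uM forskolin, then exposed 48 h to chemical in 0.1% DMSO. 11-Deoxycortisol in medium quantified by HPLC-MS/MS after MTBE extraction; bidirectional fit versus DMSO. MTT viability read in same wells.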

[17] = CEETOX_H295R_ANDR: CeeTox H295R High-throughput Steroidogenesis Assay for Androstenedione (ANDR) (AID 2283436; active means hit-call score of the fitted dose curve at least 0.9, where 1 is the maximum; inactive means score below 0.9;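 further: human H295R adrenal cells exposed for 48 h with androstenedione measured in medium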); conditions: actives raise or lower the signal
Outline: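 Steroidogenesis in H295R adrenal cells after 48 h dosing; androstenedione quantified by LC-MS/MS, with DMSO as negative control and baseline for bidirectional curve fitting.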

[18] = CEETOX_H295R_CORTIC: CeeTox H295R High-throughput Steroidogenesis Assay for Corticosterone (CORTIC) (AID 2283437; active means hit-call score of the fitted dose curve at least 0.9, where 1 is the maximum; inactive means score below 0.9;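 further: human H295R adrenal cells prestimulated with forskolin before chemical exposure; corticosterone secreted into medium quantified by mass spectrometry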); conditions: actives raise or lower the signal
Outline: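 Steps: seed H295R, adhere overnight; 10 uM forskolin 48 h; replace with chemical (0.1% DMSO) 48 h; extract medium with MTBE; quantify corticosterone by HPLC-MS/MS; score bidirectionally vs DMSO.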

[19] = CEETOX_H295R_CORTISOL: CeeTox H295R High-throughput Steroidogenesis Assay for Cortisol (AID 2283438; active means hit-call score of the fitted dose curve at least 0.9, where 1 is the maximum; inactive means score below 0.9;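 further: cortisol secreted into medium quantified by LC-MS/MS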); conditions: actives raise or lower the signal
Outline: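 Cortisol measured by HPLC-MS/MS after MTBE extraction of medium from H295R cells exposed 48 h to chemical (0.1% DMSO), following 48 h prestimulation with 10 uM forskolin. Viability assessed by MTT in the same wells.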

[20] = CEETOX_H295R_DOC: CeeTox H295R High-throughput Steroidogenesis Assay for DOC (AID 2283439; active means hit-call score of the fitted dose curve at least 0.9, where 1 is the maximum; inactive means score below 0.9); conditions: actives raise or lower the signal
Outline: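 11-Deoxycorticosterone quantified in medium by MTBE extraction and HPLC-MS/MS after 48 h chemical exposure (0.1% DMSO) of forskolin-primed (10 uM, 48 h) H295R cells. Same-well MTT viability; data fitted bidirectionally against DMSO.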

Measured: AC50

Chain of Peroxisome proliferator-activated receptor gamma (Homo sapiens) (P37231 whole entry, looked up, the tested form may be a part): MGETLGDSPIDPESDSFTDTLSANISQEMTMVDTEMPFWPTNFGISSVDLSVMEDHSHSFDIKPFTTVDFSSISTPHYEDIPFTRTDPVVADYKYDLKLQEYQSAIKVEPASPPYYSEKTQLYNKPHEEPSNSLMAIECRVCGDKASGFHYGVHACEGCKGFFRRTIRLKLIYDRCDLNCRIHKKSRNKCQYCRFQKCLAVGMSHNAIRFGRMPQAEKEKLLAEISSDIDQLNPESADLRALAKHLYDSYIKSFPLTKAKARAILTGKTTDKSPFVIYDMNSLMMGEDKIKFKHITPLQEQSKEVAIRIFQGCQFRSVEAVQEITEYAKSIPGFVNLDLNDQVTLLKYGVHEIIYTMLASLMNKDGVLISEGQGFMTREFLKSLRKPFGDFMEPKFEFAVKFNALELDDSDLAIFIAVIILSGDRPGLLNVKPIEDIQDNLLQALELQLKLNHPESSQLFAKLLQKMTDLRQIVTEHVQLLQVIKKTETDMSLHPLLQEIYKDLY
Chain of Agonist Androgen Response Element (ARE), AR (gene 367) (P10275 whole entry, looked up): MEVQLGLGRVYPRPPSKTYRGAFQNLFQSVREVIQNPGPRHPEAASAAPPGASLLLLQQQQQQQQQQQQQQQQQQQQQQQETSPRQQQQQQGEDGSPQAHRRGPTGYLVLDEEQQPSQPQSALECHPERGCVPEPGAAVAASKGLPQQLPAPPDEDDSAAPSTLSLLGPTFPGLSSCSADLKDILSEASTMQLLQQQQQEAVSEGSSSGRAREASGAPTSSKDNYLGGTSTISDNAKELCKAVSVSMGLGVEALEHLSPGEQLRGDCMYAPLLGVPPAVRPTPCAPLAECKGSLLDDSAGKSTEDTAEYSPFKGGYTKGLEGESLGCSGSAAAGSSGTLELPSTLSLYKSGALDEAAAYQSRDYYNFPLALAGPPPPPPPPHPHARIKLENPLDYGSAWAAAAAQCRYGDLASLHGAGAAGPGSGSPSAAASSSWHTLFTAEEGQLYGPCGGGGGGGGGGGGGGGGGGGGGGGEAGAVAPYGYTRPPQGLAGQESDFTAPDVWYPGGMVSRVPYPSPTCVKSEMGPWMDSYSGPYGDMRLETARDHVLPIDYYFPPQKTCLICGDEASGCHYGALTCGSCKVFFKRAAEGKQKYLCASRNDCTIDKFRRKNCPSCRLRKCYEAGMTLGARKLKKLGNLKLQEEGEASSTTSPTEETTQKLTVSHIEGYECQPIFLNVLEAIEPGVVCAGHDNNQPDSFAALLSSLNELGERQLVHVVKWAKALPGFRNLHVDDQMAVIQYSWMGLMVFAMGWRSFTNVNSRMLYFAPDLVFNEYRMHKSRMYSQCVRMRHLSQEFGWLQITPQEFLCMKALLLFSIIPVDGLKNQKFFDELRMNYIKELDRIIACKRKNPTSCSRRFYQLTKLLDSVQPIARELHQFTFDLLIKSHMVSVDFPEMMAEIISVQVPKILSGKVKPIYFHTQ
Chain of human Norepinephrine Transporter (NET), SLC6A2 (gene 6530) (P23975 whole entry, looked up): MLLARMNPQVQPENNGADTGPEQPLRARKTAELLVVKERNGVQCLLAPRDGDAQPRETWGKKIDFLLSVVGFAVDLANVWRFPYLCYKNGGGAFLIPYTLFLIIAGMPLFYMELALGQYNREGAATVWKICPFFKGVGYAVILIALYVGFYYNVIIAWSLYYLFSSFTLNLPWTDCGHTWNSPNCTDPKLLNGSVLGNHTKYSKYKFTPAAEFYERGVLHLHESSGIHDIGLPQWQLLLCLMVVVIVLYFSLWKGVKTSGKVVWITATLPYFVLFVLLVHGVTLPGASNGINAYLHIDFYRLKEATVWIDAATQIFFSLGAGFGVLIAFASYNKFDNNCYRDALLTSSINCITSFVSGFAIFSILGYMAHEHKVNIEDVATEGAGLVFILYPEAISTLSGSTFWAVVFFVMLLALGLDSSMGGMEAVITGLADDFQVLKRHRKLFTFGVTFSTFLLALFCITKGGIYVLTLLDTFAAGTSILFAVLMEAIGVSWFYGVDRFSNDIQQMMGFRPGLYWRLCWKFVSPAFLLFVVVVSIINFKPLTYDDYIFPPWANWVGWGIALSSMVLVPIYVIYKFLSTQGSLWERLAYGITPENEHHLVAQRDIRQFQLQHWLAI
Chain of Bile acid receptor (Homo sapiens) (Q96RI1 whole entry, looked up, the tested form may be a part): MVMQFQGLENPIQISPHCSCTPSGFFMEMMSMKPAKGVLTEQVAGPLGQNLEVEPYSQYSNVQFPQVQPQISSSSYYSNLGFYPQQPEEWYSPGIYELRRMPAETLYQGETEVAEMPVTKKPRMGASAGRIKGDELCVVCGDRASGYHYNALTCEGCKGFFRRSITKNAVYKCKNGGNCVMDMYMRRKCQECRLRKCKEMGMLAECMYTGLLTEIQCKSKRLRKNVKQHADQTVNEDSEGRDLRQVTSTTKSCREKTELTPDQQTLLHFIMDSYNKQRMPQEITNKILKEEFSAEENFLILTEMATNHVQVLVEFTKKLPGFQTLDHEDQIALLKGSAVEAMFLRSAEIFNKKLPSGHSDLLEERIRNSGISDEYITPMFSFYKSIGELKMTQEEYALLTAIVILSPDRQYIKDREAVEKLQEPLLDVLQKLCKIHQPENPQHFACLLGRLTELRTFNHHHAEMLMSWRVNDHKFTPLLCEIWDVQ
Chain of mouse Estrogen Receptor alpha (Era), Esr1 (gene 13982) (P19785 whole entry, looked up): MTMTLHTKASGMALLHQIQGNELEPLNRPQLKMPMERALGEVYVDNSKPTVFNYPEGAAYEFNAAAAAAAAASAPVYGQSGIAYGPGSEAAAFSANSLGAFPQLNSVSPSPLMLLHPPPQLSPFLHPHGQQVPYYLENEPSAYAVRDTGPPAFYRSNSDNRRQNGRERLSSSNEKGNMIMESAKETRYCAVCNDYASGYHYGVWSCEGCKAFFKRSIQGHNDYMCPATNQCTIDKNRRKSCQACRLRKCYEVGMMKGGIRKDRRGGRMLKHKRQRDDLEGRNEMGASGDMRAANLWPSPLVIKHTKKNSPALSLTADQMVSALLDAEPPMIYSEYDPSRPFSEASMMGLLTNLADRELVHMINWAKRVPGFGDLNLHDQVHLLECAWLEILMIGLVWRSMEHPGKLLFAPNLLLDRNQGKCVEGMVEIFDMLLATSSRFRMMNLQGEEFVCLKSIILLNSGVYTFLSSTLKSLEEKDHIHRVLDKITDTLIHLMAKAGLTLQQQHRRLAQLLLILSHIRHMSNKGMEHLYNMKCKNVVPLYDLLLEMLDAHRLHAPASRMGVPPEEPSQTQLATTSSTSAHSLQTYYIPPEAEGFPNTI
Chain of Retinoic acid receptor RXR-alpha (Homo sapiens) (P19793 whole entry, looked up, the tested form may be a part): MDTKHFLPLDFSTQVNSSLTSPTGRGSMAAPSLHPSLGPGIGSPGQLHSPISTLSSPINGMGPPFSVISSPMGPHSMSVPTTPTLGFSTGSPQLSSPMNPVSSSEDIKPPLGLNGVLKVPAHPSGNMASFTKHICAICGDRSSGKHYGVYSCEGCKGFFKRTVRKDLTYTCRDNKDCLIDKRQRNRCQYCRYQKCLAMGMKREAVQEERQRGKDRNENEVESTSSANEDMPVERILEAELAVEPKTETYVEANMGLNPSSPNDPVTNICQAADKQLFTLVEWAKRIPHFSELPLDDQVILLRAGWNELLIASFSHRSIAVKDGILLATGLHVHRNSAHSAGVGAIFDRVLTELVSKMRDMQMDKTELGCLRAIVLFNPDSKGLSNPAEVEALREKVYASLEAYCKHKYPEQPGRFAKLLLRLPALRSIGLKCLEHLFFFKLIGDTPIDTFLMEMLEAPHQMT
Chain of Estrogen receptor beta (Homo sapiens) (Q92731 whole entry, looked up, the tested form may be a part): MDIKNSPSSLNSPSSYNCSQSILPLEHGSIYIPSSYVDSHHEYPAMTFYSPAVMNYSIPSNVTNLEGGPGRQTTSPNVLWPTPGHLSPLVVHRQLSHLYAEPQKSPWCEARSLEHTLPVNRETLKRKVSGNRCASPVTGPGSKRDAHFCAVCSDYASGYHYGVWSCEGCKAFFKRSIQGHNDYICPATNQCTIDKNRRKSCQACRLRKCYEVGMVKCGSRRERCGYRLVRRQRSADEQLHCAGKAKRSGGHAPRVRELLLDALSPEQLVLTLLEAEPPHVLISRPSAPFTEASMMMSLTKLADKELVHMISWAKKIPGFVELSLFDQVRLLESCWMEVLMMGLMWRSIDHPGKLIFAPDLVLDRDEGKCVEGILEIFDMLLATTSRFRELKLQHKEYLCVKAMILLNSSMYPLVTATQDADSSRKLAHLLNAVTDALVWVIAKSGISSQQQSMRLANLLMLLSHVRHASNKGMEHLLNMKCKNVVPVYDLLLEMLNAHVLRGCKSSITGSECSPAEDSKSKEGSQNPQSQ
Chain of Estrogen receptor (Homo sapiens) (P03372 whole entry, looked up): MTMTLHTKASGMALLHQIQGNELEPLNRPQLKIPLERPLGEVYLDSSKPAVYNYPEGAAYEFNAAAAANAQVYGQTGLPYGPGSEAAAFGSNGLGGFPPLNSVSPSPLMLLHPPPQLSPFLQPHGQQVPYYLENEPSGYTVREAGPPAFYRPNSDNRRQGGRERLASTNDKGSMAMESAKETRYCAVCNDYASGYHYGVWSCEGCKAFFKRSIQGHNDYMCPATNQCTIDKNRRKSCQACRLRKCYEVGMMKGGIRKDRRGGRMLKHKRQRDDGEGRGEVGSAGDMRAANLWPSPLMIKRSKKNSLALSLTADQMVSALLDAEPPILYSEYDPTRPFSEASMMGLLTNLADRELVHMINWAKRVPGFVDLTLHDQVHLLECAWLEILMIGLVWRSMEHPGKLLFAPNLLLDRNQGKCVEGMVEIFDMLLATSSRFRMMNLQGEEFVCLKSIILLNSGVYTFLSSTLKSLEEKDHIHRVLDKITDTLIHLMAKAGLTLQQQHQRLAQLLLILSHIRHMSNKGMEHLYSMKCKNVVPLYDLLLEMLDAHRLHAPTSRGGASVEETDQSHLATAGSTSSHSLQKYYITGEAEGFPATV

Cc1ccc([N+](=O)[O-])cc1N
active: [13] 18.8 µM
not listed: [14] | [15] | [16] | [17] | [18] | [19] | [20]
inactive: all other assays above

CCCCCCCCCCCCc1ccc(O)cc1
active: [3] 0.981 µM | [4] 444 nM | [5] 0.612 µM
inactive: [14] | [11]

CCCCCCCOC(=O)c1ccc(O)cc1
inactive: [14] | [10] | [11]
active: [3] 5.06 µM | [4] 3390 nM | [5] 3.08 µM | [9] 90.7 µM

COc1ccc(C(=O)c2ccccc2)c(O)c1
active: [3] 57.8 µM | [17] 25 µM | [18] 11.1 µM
not listed: [1] | [2] | [9] | [14]
inactive: all other assays above

C[Si](C)(C)N[Si](C)(C)C
inactive: [14] | [3] | [4] | [5] | [10] | [11]

O=C(O)c1ccc2c(c1)C(=O)OC2=O
inactive: [15] | [3] | [4] | [7] | [8] | [9] | [10] | [11]
active: [5] 22.6 µM

Cc1ccc(C)c(OCCCC(C)(C)C(=O)O)c1
inactive: [15] | [3] | [4] | [5] | [6] | [7]

COC(=O)C=Cc1ccccc1
inactive: [2]

CC/C=C\C/C=C\C/C=C\CCCCCCCC(=O)OC
active: [2] 11.1 µM

CCCCCCCO
inactive: [3] | [4] | [5] | [8] | [9] | [10] | [11]

CCCCCC(=O)OCC
inactive: [3] | [4] | [5] | [7] | [9] | [10] | [11]

CC(=O)OCc1ccccc1
inactive: [15] | [3] | [4] | [5] | [8] | [10] | [11]

CCCCC(C=O)CC (centres undefined)
inactive: [3] | [4] | [5] | [6] | [9] | [10] | [11]

CCCCC(=O)O
inactive: [3] | [4] | [5] | [6] | [9] | [10] | [11]
